Experimental data from PubChem BioAssay (Tox21).
Unmarked numbers belong to inactive results. Calls come from the whole dose curve; as a rule, active = well fitted curve in the direction sought with a large enough effect in the repeat runs; inconclusive = weak or mixed curves; inactive = flat fitted curve, though single readings scatter.

Test: qHTS assay to test for compound auto fluorescence at 460 nm (blue) in HepG2 cells (AID 720687)
Settings: autofluorescence 405/460 nm, 1 h; series mostly up to 91.3 µM; fluorescence, % of fluorescent control: at the top concentration
Source text: U.S. Tox21 Program National Center for Advancing Translational Sciences [NCATS] NIH Chemical Genomics Center [NCGC] U.S. Environmental Protection Agency [EPA] National Institutes of Environmental Health Sciences [NIEHS] National Toxicology Program [NTP] U.S. Food and Drug Administration [FDA] Tox21 Assay Overview: Compound auto fluorescence often interferes with screening of the compound library against various biological targets and signaling pathways. Some of these compounds may have fluorophoric properties. Such properties may interfere with the assay outputs resulting in false positives and/or negatives. To decrease such complications and ensure the compound activities are relevant in terms of biological response, the Tox21 10K compound library was screened for auto fluorescence. From the fluorophores used as reporter signals in our screening assays, the auto fluorescence equivalencies of compounds against three fluorophores have been evaluated: Triamterene, Fluorescein and Rose Bengal sodium for blue, green and red fluorescence, respectively. The fluorescence intensities were measured using Excitation/Emission wavelengths at 405/460nm, 485/535nm and 540/590nm for blue, green and red labels, respectively. This assay includes the blue fluorescence data.
Tox21 Assay Protocol Summary: 2,000 HepG2 cells in 5 uL of culture medium (MEM containing 10% FBS) per well were dispensed into black wall/clear bottom 1536-well plates using a Multidrop Combi Dispenser (ThermoFisher Scientific, Waltham, MA). The assay plates were incubated overnight at 37 C to allow cell attachment to the well bottom, followed by the transfer of 23 nL compound or DMSO vehicle by a pintool work station (Kalypsys , San Diego, CA). After the assay plates were incubated for 1 hr at 37 C and 5% CO2, fluorescence intensities in the assay plates were measured by an Envision (PerkinElmer, Shelton, CT) plate reader using three labels for measuring blue, green and red fluorescence at […] 460, 535 and 590 nm respectively.
% is set by controls: 0 for no effect and ±100 for the full control effect.

Structure (SMILES) | fluorescence, % of fluorescent control
CC(C)CCO | 0.0351%
Cc1ccccc1C | 0.0188% [at 95.7 µM]
Nc1ccc(S(=O)(=O)NC(=O)c2ccccc2)cc1 | -0.0228% [at 18.6 µM]
Cc1cc(C)cc([N+](=O)[O-])c1 | 0.0616% [at 95.7 µM]
CC(=O)N(CC(O)CO)c1c(I)c(C(=O)NCC(O)CO)c(I)c(C(=O)NCC(O)CO)c1I (stereo not given) | -0.0149% [at 46 µM]
O=C1NC2NC(=O)NC2N1 (stereo not given) | 0.134%
CCCCCCCCCOCC1CO1 (stereo not given) | -0.0071% [at 95.7 µM]
CCCCCCCCC(=O)OCC | -0.0423%
CCCCCC(=O)OCC | -0.0676%
CCCCC(CC)C(=O)OC(C)C (stereo not given) | 0.0302%
CCCCOC(=O)C(=O)OCCCC | -0.04%
CCCCOC(=O)[C@@H](C)Oc1ccc(Oc2ccc(C(F)(F)F)cn2)cc1 | 0.218%
O=C(O)c1c(Cl)ccc(Cl)c1Cl | -0.112%
NC(=O)C1(N2CCCCC2)CCN(CCCC(=O)c2ccc(F)cc2)CC1 | -0.149% [at 46 µM]
NCCc1ccn[nH]1 | -0.0013% [at 18.6 µM]
CC(C)CCCC(C)CC=O (stereo not given) | -0.058%
Oc1ccccc1Cc1ccccc1O | -0.0388%
CC(C)C(=O)c1ccccc1 | -0.0406%
OC(CCN1CCCCC1)(c1ccccc1)c1ccccc1 | 0.0252% [at 46 µM]
COc1cccc2sc(N)nc12 | -0.116%

Structure (SMILES) | fluorescence, % of fluorescent control
NS(=O)(=O)c1cc2c(cc1Cl)NC(C(Cl)Cl)NS2(=O)=O (stereo not given) | -0.0034% [at 18.6 µM]
OCCCCCCCl | -0.152% [at 95.7 µM]
CCCCCCCCCCCCCCCC(=O)NCCO | -0.0096% [at 46 µM]
O=C1CC[C@H](C(=O)N2CCCCC2)N1 | -0.073% [at 46 µM]
O=C1OC(=O)c2cc(Oc3ccc4c(c3)C(=O)OC4=O)ccc21 | 0.149%
CCOC(=O)OCC/C(SC(=O)OCC)=C(\C)N(C=O)Cc1cnc(C)nc1N | -0.0859% [at 46 µM]
Cc1oc(=O)oc1CN1CCN(c2cc3c(cc2F)c(=O)c(C(=O)O)c2n3C(C)S2)CC1 (stereo not given) | -0.124% [at 46 µM]
C=CCOc1cc(Cl)ccc1C(=O)NCCN(CC)CC | -0.0063% [at 46 µM]
CCC(=O)c1ccc(O)cc1 | -0.0038% [at 46 µM]
CC(Cl)COP(=O)(OCC(C)Cl)OCC(C)Cl (stereo not given) | -0.185%
CC(C)(CO)[C@@H](O)C(=O)NCCCO | -0.0242% [at 46 µM]
CNCc1ccccc1 | 0.0505% [at 46 µM]
CC1CCC(C(C)(C)S)C(=O)C1 (stereo not given) | 0.0077%
Nc1cc(Cl)cc(S(=O)(=O)O)c1O | 1.37% [at 95.7 µM]
Cc1cccc(Nc2ccncc2S(=O)(=O)NC(=O)NC(C)C)c1 | -0.0073% [at 18.6 µM]
CCCCC(C)C(=O)O (stereo not given) | 0.0013%
C=CCOc1c(Br)cc(Br)cc1Br | 0.03%
CCOC(=O)CC#N | 0.168%
Cc1nc(C)nc(N2C[C@@H](C)N(c3ccnc([C@@H](C)O)n3)[C@@H](C)C2)n1 | 0.037% [at 46 µM]
CNC(=O)C(c1ccccc1)c1ccccc1 | 0.0254%
